Compounds without any hit were thinned out: in the full panel of roughly 83,000, 20% have a hit.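 Treatment: one concentration, 48 hours, 96-well format. Scoring: percent growth, with anything below 10 considered active.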 A number with no mark means an inactive call. The source made the active and inactive calls.
These molecules were tested on MDA-MB-468 breast (assay: NCI-60 one-dose screen, 48 h (100 = growth as untreated, 0 = no growth, -100 = all killed)). Settings: 10 µM unless noted.

| SMILES | growth |
| --- | --- |
| CC(C)SC1=NC(=C(C(=N1)NC2=ClC=CC=C2)C#N)C3=CC=CC=C3 | 43% |
| CC(=O)Oc1cc(C)c(OC(C)=O)c(C)c1C | 47.1% |
| Nc1cc(Cl)cc2cccnc12 | 92.7% |
| C=C(c1ccc(C(=O)NCCCn2ccnc2)cc1)c1cc2c(cc1C)C(C)(C)CCC2(C)C | -5.41% (active) |
